Bioassay records: PubChem, National Center for Advancing Translational Sciences (NCATS)
Sampled rows, rich in hits. Any-hit rate of the full collection: about 8.9%.
ALDH1A1 block – qHTS Assay for Inhibitors of Aldehyde Dehydrogenase 1 (ALDH1A1); Purified ALDH1A1, NADH fluorescence, propionaldehyde substrate; Potency, µM (titrated, usually from 75.3 µM), inactives show at the top dose activity, negative = inhibition, hits mostly inhibitors; hit rate 7.3% among 220,000; AID 1030, 2008; active = well fitted inhibition curve with a large enough effect, not every such curve was filed as active; inconclusive = small, poorly fitted or top-dose-only effect, or another doubt; inactive = no such curve, though single readings can be large or run the other way;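 note: potency is the fitted concentration of half-maximal effect; plate controls were no enzyme wells and a reference inhibitor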
12-hLO inh – qHTS Assay for Inhibitors of 12-hLO (12-human lipoxygenase). purified 12-hLO, xylenol orange hydroperoxide absorbance. Potency, µM (series often up to 57.1 µM), for the others: top-dose activity change, negative = inhibition, hits mostly inhibitors. hit rate 0.12% among 150,000. AID 1452, 2008; note: potency is the fitted concentration of half-maximal effect; nearly all actives have a fitted effect of over 55% in size
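Hydroperoxide formation by human 12-lipoxygenase from 40 uM arachidonic acid was followed colorimetrically via ferric-xylenol orange complex, using the 573/405 nm absorbance ratio. Enzyme concentration was 150 nM, with 30 min reaction at room temperature.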
HPGD inh – qHTS Assay for Inhibitors of HPGD (15-Hydroxyprostaglandin Dehydrogenase) | hit rate 4.3% among 150,000 | AID 894, 2007 | purified HPGD, NADH fluorescence kinetic, PGE2 substrate | Potency, µM, without a hit: top-dose activity change, negative = inhibition, actives largely listed as inhibitors | 15-hydroxyprostaglandin dehydrogenase [NAD(+)] (Homo sapiens), P15428; active = well fitted inhibition curve with a large enough effect, not every such curve was filed as active; inconclusive = small, poorly fitted or top-dose-only effect, or another doubt; inactive = no such curve, though single readings can be large or run the other way; note: potency is the fitted concentration of half-maximal effect
Target sequence (P15428 whole entry, looked up): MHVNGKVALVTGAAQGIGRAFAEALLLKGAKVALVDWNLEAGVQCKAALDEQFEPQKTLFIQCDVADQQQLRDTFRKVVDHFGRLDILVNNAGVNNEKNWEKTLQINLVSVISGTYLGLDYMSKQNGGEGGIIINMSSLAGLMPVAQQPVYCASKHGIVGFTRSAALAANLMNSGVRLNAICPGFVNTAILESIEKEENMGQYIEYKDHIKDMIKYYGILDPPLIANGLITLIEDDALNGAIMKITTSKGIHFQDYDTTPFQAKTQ
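20 nM HPGD preincubated 15 min at room temperature with compound in 50 mM Tris-HCl pH 8, 0.01% Tween 20. Started with 1 mM NAD+ and 30 uM prostaglandin E2; NADH fluorescence (360/450 nm) read 5 times over 30-s intervals, last minus first.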
NPSR antag – qHTS Assay for Antagonists of the Neuropeptide S Receptor: cAMP Signal Transduction. Q6W5P4. CHO-NPSR cells, cAMP TR-FRET, antagonist mode. Potency, µM (doses to about 38.3 µM), inactives show at the top dose activity change, negative = inhibition, usual class: inhibitors. hit rate 1% among 220,000. AID 1461, 2008; note: potency is the fitted concentration of half-maximal effect; nearly all actives have a fitted effect of over 50% in size
IMPase Li cell – qHTS Assay for Identifying the Cell-Membrane Permeable IMPase Inhibitors: Potentiation with Lithium; CHO-M1 cells, IP1 TR-FRET (IP-One), carbachol + lithium; Potency, µM (top dose mostly 59.4 µM), inactives show top-dose activity, negative = IMPase inhibition, usual class: inhibitors; hit rate 0.35% among 210,000; AID 1457, 2008;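 note: IP1 builds up when IMPase is blocked and the TR-FRET signal falls; potency is the fitted concentration of half-maximal effect; plate controls were basal vehicle for no effect and high inhibitor control for full effect; nearly all actives have a fitted effect of over 50% in size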
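Concentration–response in CHO-M1 cells, lithium-potentiated; 30 min at 37C. IP1 detected by competitive TR-FRET after 10 min lysis at RT. Hill-fitted AC50.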
IMPase inh – qHTS Assay for Identifying the Cell-Membrane Permeable IMPase Inhibitors. CHO-M1 cells, IP1 accumulation, HTRF TR-FRET ratio. inhibition (IP1 accumulation), % at 46.1 µM. 120,000 tested, under 10 active; active = well fitted curve in the direction sought with a large enough effect in the signal ratio, not every such curve was filed as active; inconclusive = small, poorly fitted or top-dose-only effect, or a change in a side signal; inactive = no such curve, though single readings can be large or run the other way; the % refers to the signal ratio;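 note: cells stimulated with carbachol in lithium chloride buffer; plate controls were DMSO basal wells for no effect and reference inhibitor wells for full effect; higher means more IMPase inhibition seen as more IP1 and lower FRET ratio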
Target sequence (P97697 whole entry, looked up): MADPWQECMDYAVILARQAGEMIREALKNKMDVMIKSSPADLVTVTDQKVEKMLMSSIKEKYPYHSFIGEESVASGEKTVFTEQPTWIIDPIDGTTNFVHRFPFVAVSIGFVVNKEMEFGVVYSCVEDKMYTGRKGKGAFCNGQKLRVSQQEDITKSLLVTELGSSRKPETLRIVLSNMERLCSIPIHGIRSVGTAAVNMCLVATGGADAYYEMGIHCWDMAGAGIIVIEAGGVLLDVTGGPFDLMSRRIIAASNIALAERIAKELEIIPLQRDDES
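Cellular IMPase inhibition is scored as a rise in cytosolic IP1, detected by competitive TR-FRET between d2-labelled IP1 and a europium anti-IP1 antibody. M1-expressing CHO cells were stimulated with carbachol for 30 min at 37C, with lithium (50 mM LiCl) present in the buffer.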
An asterisk follows results filed as active; [ ] = dose if it differs, or a comment. Unless noted, calls come from the whole dose curve; as a rule, active = well fitted curve in the direction sought with a large enough effect; inconclusive = small, poorly fitted or top-dose-only effect, or another doubt; inactive = no such curve, though single readings can be large; an effect the other way counts as inactive or inconclusive. Unless noted, % is set by controls: 0 for no effect and ±100 for the full control effect.

`CS(=O)(=O)N(CC(=O)NCc1ccco1)c1ccc(Cl)cc1Cl` gave ALDH1A1 block 2.9%, NPSR antag 7.6% and IMPase Li cell 3.5%.
`CC(OC(=O)c1cccs1)C(=O)NCc1ccc2c(c1)OCO2` (centres undefined) gave ALDH1A1 block 3.6%, 12-hLO inh 0.8%, HPGD inh 28.2µM*, NPSR antag -4.7%[46.1 µM], IMPase Li cell 6.3%[38.3 µM] and IMPase inh 1.2.
`O=[N+]([O-])c1cccc(Cl)c1CSc1ccccn1` gave ALDH1A1 block 20µM*, NPSR antag -1.2% and IMPase Li cell 17.1%.
For Cc1ccc(C)c(NNC(N)=S)c1 the results were ALDH1A1 block 12.6µM*, NPSR antag 2.0% and IMPase Li cell 1.2%.
O=C(CSc1nnc(Cc2cccs2)n1C1CCCCC1)N1CCCc2ccccc21 was read as ALDH1A1 block 3.55µM*, 12-hLO inh -7.5%, HPGD inh -22.7%, NPSR antag inconclusive, IMPase Li cell 38.9%[38.3 µM] and IMPase inh -6.8.
Cc1c(C(=O)NCc2cccs2)oc2ccccc12 was read as ALDH1A1 block 1.7%, 12-hLO inh -2.8%, HPGD inh -28.3%, NPSR antag -1.4%[46.1 µM], IMPase Li cell 12.6%[38.3 µM] and IMPase inh 4.8.
CCOC(=O)c1oc2c(c1C)/C(=N/O)CCC2 was read as ALDH1A1 block -15.3%, 12-hLO inh -9.9%, HPGD inh -7.2%, NPSR antag 5.5%[46.1 µM], IMPase Li cell 20.9%[38.3 µM] and IMPase inh 4.8.
`Cc1ccc(-c2cc(C(=O)Nc3ccc(S(=O)(=O)Nc4cc(C)on4)cc3)c3ccccc3n2)c(C)c1` gave ALDH1A1 block -0.3%, 12-hLO inh -7.0%, HPGD inh -25.6%, NPSR antag 10µM*, IMPase Li cell 6.9%[38.3 µM] and IMPase inh 5.1.
`C/C=C/c1ccc(OCCCNC2CCCC2)c(OC)c1` gave ALDH1A1 block 28.2µM*, 12-hLO inh -6.7%, HPGD inh -5.6%, NPSR antag 3.1%[46.1 µM], IMPase Li cell 35.6%[38.3 µM] and IMPase inh 8.5.
O=C(C1=C[C@@H]2[C@H]3C(=O)N(c4ccccc4Cl)C(=O)[C@H]3[C@@H](C(=O)c3ccc(Cl)cc3)N2C=C1)c1ccccc1 was read as ALDH1A1 block inconclusive, 12-hLO inh -0.6%, HPGD inh -20.1%, NPSR antag -3.0% and IMPase Li cell 2.9%.
`O=C(NC(=S)N1CCN(C/C=C/c2ccccc2)CC1)c1ccc(F)cc1` gave ALDH1A1 block -6.5% and NPSR antag inconclusive.
For C=CCN(c1ccc(C(=O)NC(C)C)cc1)S(C)(=O)=O the results were ALDH1A1 block 1.7%, 12-hLO inh -2.1%, HPGD inh -14.7%, NPSR antag -3.2%[46.1 µM], IMPase Li cell 35.8%[38.3 µM] and IMPase inh 4.7.
Screening O=C(NCC1CCCO1)C1CCC(CNS(=O)(=O)c2ccccc2)CC1 (centres undefined) returned ALDH1A1 block 14.1µM*, 12-hLO inh 1.8%, HPGD inh -8.9%, NPSR antag -2.2%[46.1 µM], IMPase Li cell 13.9%[38.3 µM] and IMPase inh -3.8.
Screening O=C(CSc1nnnn1-c1cccc2c1CCCC2)N1CCCCC1 returned ALDH1A1 block 31.6µM*, 12-hLO inh -6.7%, HPGD inh inconclusive, NPSR antag -1.3%[46.1 µM], IMPase Li cell 2.4% and IMPase inh -3.0.
`Cc1ccc(CSc2nc3ccncc3n2CC(=O)Nc2cc(C)cc(C)c2)cc1` gave ALDH1A1 block -12.1%, 12-hLO inh -3.6%, HPGD inh -13.3%, NPSR antag 3.16µM* and IMPase Li cell -16.8%.
`CC(=O)c1ccc2c3c(cccc13)C(=O)N(CCc1ccccc1)C2=O` gave ALDH1A1 block inconclusive, NPSR antag 46.7% and IMPase Li cell 13.3%.
For O=C(OCc1cc2ccccc2[nH]c1=O)C1CCCCC1 the results were ALDH1A1 block 20µM*, 12-hLO inh -4.2%, NPSR antag -4.7%[46.1 µM] and IMPase inh 5.6.
Screening Cc1ccc(C(=O)N/N=C/c2cc(C)n(-c3ccc(Br)cc3)c2C)cc1[N+](=O)[O-] returned ALDH1A1 block 10µM*, 12-hLO inh -6.7%, HPGD inh inconclusive, NPSR antag -6.1%[46.1 µM], IMPase Li cell -12.1%[38.3 µM] and IMPase inh 8.5.
`COC(=O)CCCC1=CC2=CC(=O)C(C)(OC(=O)c3cccs3)C(=O)C2=CN1CCc1ccccn1` (centres undefined) gave ALDH1A1 block -12.2%[13.5 µM], 12-hLO inh -0.1%[11.4 µM], HPGD inh -1.7%, NPSR antag 10.6% and IMPase Li cell 1.7%.
For Cc1c(C(=O)c2ccc(N(C)C)cc2)c2ccccn2c1CCC#N the results were ALDH1A1 block 15.8µM*, NPSR antag -24.7% and IMPase Li cell -4.7%.
Screening O=C(COC(=O)C1CC(=O)N(Cc2ccccc2)C1)c1ccc(Br)cc1 (centres undefined) returned ALDH1A1 block 0.9%, 12-hLO inh -1.1%, HPGD inh -10.1%, NPSR antag 13.7% and IMPase Li cell -5.9%.
`CCOC(=O)N1CCN(C(=O)C(=O)NN)CC1` gave ALDH1A1 block 12.6µM*, NPSR antag -3.4% and IMPase Li cell 8.3%.
CC(C)(C)c1ccc(C(=O)NCC(=O)OCC(=O)Nc2ccccc2[N+](=O)[O-])cc1 was read as ALDH1A1 block 6.31µM*, 12-hLO inh 0.0%, HPGD inh -10.7%, NPSR antag -3.1% and IMPase Li cell 1.8%.
Screening O=C(c1ccco1)N1CCN(C(c2cccs2)c2nnnn2C2CCCCC2)CC1 (centres undefined) returned ALDH1A1 block 17.8µM*, 12-hLO inh 2.3%, HPGD inh 2.9%, NPSR antag -15.9%[46.1 µM], IMPase Li cell -12.0%[38.3 µM] and IMPase inh -1.7.
For Cc1cc(C)nc(SCC(=O)NN=C2CCCC2)n1 the results were ALDH1A1 block -14.9%, NPSR antag 5.4% and IMPase Li cell 4.8%.
`Cc1ccc(NC(=O)c2ccc([N+](=O)[O-])o2)cc1S(=O)(=O)N1CCOCC1` gave ALDH1A1 block inconclusive, NPSR antag -44.5% and IMPase Li cell 4.4%.
